Several values for one entry are separate records, joined by “and”; a condition that tells them apart may be missing. Equal values may be shown once. Where a name gives a salt, the structure may show the parent alone.
Key:
Assay in all cases: cell viability relative to vehicle control; higher = less cytotoxic
Settings in all cases: 10 µM
K562 = test system: K562
Procedure, shortened: (§1)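 Four leukaemia lines, as CRISPR-edited mutant clones and isogenic wild-type clones, were tested against Selleck bioactive, kinase and epigenetic probe libraries after removal of identity-inconsistent compounds. Cells were exposed to a single 10 µM dose for 48 h, and CellTiter-Glo luminescence was then read. Viability was calculated relative to the on-plate vehicle control.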

MARIMO = test system: MARIMO
Procedure, shortened: as §1

MOLM14 = test system: MOLM14
Procedure, shortened: as §1

OCI-AML2 = test system: OCI-AML2
Procedure, shortened: as §1

| Compound | cell viability (K562; SRSF2 genotype: SRSF2 P95H/wt) | cell viability (K562; SRSF2 genotype: SRSF2 wt/wt) | cell viability (MARIMO; SRSF2 genotype: SRSF2 P95H/wt) | cell viability (MARIMO; SRSF2 genotype: SRSF2 wt/wt) | cell viability (MOLM14; SRSF2 genotype: SRSF2 P95H/wt) | cell viability (MOLM14; SRSF2 genotype: SRSF2 wt/wt) | cell viability (OCI-AML2; SRSF2 genotype: P95H/wt) | cell viability (OCI-AML2; SRSF2 genotype: wt/wt) |
| --- | --- | --- | --- | --- | --- | --- | --- | --- |
| COC(=O)c1c2c(c3ccccc3c1O)OC(C)(C)C=C2 [Rubimaillin] | 86.1% and 90% | 79.6% | 20% | 39.7% | 2.68% | 3.56% | 28.1% | 41.4% |
| CNC[C@H](O)c1ccc(O)c(O)c1 [Epinephrine bitartrate (Adrenalinium)] | 97.4% and 94.9% | 94% | 102% | 108% | 84.5% | 97.6% | 102% | 112% |
| CC12CC3CC(C)(C1)CC(N)(C3)C2 [Memantine hydrochloride (Namenda)] | 101% and 93.1% | 93.6% | 88.7% | 98.8% | 89.7% | 101% | 90.3% | 103% |
| COC(=O)C1(C)CCC2(C(=O)O)CCC3(C)C(=CCC4C5(C)CC(O)C(O)C(C)(CO)C5CCC43C)C2C1 (stereo not given) [Phytolaccagenin] | 108% | 113% | 111% | 103% | 111% | 111% | 105% | 98.5% |
| Cc1cc(N2CCOCC2)ccc1Nc1nc(NC2CCCCC2)c2[nH]cnc2n1 | 86.8% and 92.1% | 94.6% | 53% | 53.9% | 49.6% | 39% | 37.8% | 39.8% |
| CC1=C(/C=C/C(C)=C/C=C/C(C)=C/C=C/C=C(C)/C=C/C=C(C)/C=C/C2=C(C)C(=O)[C@@H](O)CC2(C)C)C(C)(C)C[C@H](O)C1=O [Astaxanthin] | 104% | 106% | 98.3% | 96.9% | 102% | 101% | 89.8% | 99.8% |
| COc1cccc(-c2cc(NCc3ccc4c(c3)OCO4)nc(N)n2)c1 [Wnt agonist 1] | 9.55% and 31.1% | 26.2% | 8.72% | 9.19% | 7.29% | 4.03% | 11% | 13.1% |
| O=C(Nc1ccccc1-c1cn2c(CN3CCNCC3)csc2n1)c1cnc2ccccc2n1 | 0.23% and 0.19% | 0.26% | 0.19% | 0.26% | 0.15% | 0.18% | 0.14% | 0.2% |
| O=C(NCCN1CCOCC1)c1ccc(Cl)cc1 | 97.6% and 103% | 106% | 101% | 98.8% | 97.6% | 105% | 105% | 93.8% |
| CC(=O)O[C@]1(C(C)=O)CC[C@H]2[C@@H]3C=C(C)C4=CC(=O)CC[C@]4(C)[C@H]3CC[C@@]21C [Megestrol Acetate] | 90.8% and 87.5% | 86.6% | 56.5% | 46.6% | 84.8% | 87.6% | 61.8% | 73.1% |

From the supplement of paper PMC10981050
